Assay outcomes from PubChem BioAssay.
Many of the other results were omitted from the sample, so hits are more common in it than they were.
HT1080 IDH1KD tx: toxicity to HT-1080 IDH1 knockdown cells (counter line); HT-1080 IDH1 knockdown viability, ATP luminescence, 48 h; 360,000 compounds, 2% hits; Potency, µM (series often up to 46.1 µM), for the others: top-dose activity, negative = toxicity, most hits filed as cytotoxic;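 note: potency is the fitted concentration of half-maximal effect; 0% = DMSO wells and -100% = cell-free medium wells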
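Knockdown cells (IDH1KD HT-1080) received compounds 2 h after plating at 750 cells/well and were kept 48 h at 37 °C in 5% FBS RPMI. A CellTiter-Glo luminescence read gave % activity for curve fitting.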
IL-1B inflam inh: inhibitors of inflammasome signaling (IL-1 beta secretion). THP-1 LPS/ATP IL-1B secretion, AlphaLISA, 16 h; active compounds read low. 360,000 compounds, 4.7% hits. activity change, % at 57.5 µM. AID 743279; in the data active = activity change below about -50%; inconclusive = mostly about -30% to -49%
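Secreted IL-1B measured by AlphaLISA bead assay after 16 h compound exposure of THP-1 cells; compounds (final up to 57.5 uM) added 1 h before LPS (250 ng/mL) and ATP (1.25 mM) stimulation; lower signal means less secretion.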
ALOX12 inh: blocks human arachidonate 12S-lipoxygenase. purified 12hLO, xylenol orange hydroperoxide absorbance. P18054. Potency, µM (titrated, usually from 108 µM), without a hit: at the top dose activity change, negative = inhibition, hits mostly inhibitors. 580,000 compounds, 1.1% hits; note: potency is the fitted concentration of half-maximal effect
Target sequence (P18054 whole entry, looked up): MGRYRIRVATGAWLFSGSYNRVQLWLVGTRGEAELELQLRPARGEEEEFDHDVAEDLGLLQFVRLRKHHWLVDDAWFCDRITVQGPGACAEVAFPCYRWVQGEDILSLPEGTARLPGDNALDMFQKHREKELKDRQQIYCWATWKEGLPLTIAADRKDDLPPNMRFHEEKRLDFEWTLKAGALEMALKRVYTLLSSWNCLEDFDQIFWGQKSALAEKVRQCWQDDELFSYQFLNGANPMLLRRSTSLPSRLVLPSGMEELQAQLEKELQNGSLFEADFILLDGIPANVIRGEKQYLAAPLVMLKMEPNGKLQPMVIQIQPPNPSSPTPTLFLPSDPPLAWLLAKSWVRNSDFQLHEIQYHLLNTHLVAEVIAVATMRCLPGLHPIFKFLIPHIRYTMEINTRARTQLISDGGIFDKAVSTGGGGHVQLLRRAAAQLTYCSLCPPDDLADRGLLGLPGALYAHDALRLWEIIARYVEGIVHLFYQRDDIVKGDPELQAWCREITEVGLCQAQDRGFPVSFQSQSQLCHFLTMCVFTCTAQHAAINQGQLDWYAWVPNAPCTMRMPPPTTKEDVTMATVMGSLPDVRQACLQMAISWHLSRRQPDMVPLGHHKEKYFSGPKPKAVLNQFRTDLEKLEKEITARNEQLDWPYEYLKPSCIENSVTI
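Purified human 12hLO at 150 nM in 25 mM Hepes, 0.01% Triton X-100, pH 7.0, preincubated 15 min at room temperature with compound. Reaction started with 40 uM arachidonic acid, 30 min at room temperature. Hydroperoxide measured by Fe-xylenol orange, 573/405 nm absorbance ratio.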
DT40 TDP1 CPT: DT40-hTDP1 cell growth loss with CPT; 420,000 compounds, 12% hits; Potency, µM (doses to about 46.2 µM), for the others: at the highest dose activity change, negative = growth inhibition, usual class: inhibitors; chicken DT40 Tdp1-/-;hTDP1 cells + 20 nM CPT, ATP luminescence, 48 h; note: potency is the fitted concentration of half-maximal effect; nearly all actives have a fitted effect of over 55% in size
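Chicken DT40 Tdp1-/- cells complemented with human TDP1, 400 cells/well, exposed to compounds plus 20 nM camptothecin for at least 48 h at 37 C; viability read as ATP content by CellTiter-Glo luminescence.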
DT40 TDP1 no CPT: qHTS for Inhibitors of human tyrosyl-DNA phosphodiesterase 1 (TDP1): qHTS in cells in absence of CPT; DT40 Tdp1-/- hTDP1 cells, no CPT, ATP luminescence, 48 h; Potency, µM (doses to about 46.2 µM), inactives show at the highest dose activity change, negative = growth inhibition, hits mostly inhibitors; 420,000 compounds, 15% hits; AID 686978, 2013; note: potency is the fitted concentration of half-maximal effect; nearly all actives have a fitted effect of over 55% in size
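Growth of hTDP1-complemented DT40 Tdp1-knockout cells is measured by ATP luminescence after at least 48 hr compound exposure at 37 °C, with DMSO substituting for the 20 nM CPT used in the parallel screen.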
HT1080NT lethal: kills 2HG-producing HT-1080-NT fibrosarcoma cells; HT-1080-NT fibrosarcoma viability, CellTiter-Glo ATP luminescence, 48 h; Potency, µM (top dose mostly 46.1 µM), inactives show at the highest dose activity, negative = less viability, usual class: cytotoxic; 360,000 compounds, 1.6% hits; AID 686970;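 note: NT is the 2HG producing partner of a matched IDH1 knockdown line; potency is the fitted concentration of half-maximal effect; 0% = DMSO-treated cells and -100% = media-only wells without cells; nearly all actives have a fitted effect of over 55% in size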
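750 cells/well, RPMI + 5% FBS; 2 h settle, compound pin-transfer, 48 h at 37 degrees C. CellTiter-Glo 10 min RT, luminescence. Normalized to DMSO and media-only wells.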
* hit, by the source's call; ? = inconclusive; nt = no result shown; [ ] = remark or other dose. Unless noted, calls come from the whole dose curve; as a rule, active = well fitted curve in the direction sought with a large enough effect; inconclusive = small, poorly fitted or top-dose-only effect, or another doubt; inactive = no such curve, though single readings can be large; an effect the other way counts as inactive or inconclusive. Unless noted, % is set by controls: 0 for no effect and ±100 for the full control effect.

SMILES | HT1080 IDH1KD tx | IL-1B inflam inh | ALOX12 inh | DT40 TDP1 CPT | DT40 TDP1 no CPT | HT1080NT lethal
CC(C(=O)Nc1cccc([N+](=O)[O-])c1)[n+]1ccccc1 (stereo unspecified) | 4% | 12 | 3% | 3% | -5% | -2%
CCOc1ccccc1Oc1coc2cc(OCc3cc(C)ccc3C)ccc2c1=O | nt | nt | -5% | nt | nt | nt
Cc1cccc(-n2c(N)c(C(=O)NCCN3CCOCC3)c3nc4ccccc4nc32)c1 | ? | -64* | 0% | ? | 18µM* | ?
COc1cc(C(CCN2CCCCC2)c2c(OC)cc(OC)c3c(C)cc(=O)oc23)cc(OC)c1OC (stereo unspecified) | -12% | 12 | -2% | 10µM* | 10µM* | -6%
COc1ccc(C(=O)OCC(=O)c2c[nH]c3ccccc23)cc1OC | -16% | 38 | 0% | -5% | -2% | -6%
O=C(NCc1ccccc1Cl)c1cc2cccc3c2n1CCS3 | nt | nt | -26% | 23µM* | ? | nt
CCOC(=O)CSc1nc2ccccc2c(=O)[nH]1 | -2% | -19 | -8% | -28% | -10% | -1%
COc1ccc(OCC(=O)O/N=C(\N)Cc2ccc(Cl)cc2)cc1 | 2% | 0 | -3% | -15% | -5% | 0%
O=C(N/N=C/c1cn(-c2ccccc2)nc1-c1cccs1)c1ccccc1F | ? | -12 | nt | 16µM* | -120% | -26%
O=C(Nc1ccc2c(c1)OCCO2)C(c1cc2ccccc2o1)N1CCN(C/C=C/c2ccccc2)CC1 (stereo unspecified) | ? | 13 | ? | 15µM* | 16µM* | ?
CCOC(=O)c1[nH]c2ccc(OC)cc2c1NC(=O)c1cccc(OC)c1 | -2% | -16 | -29% | 23µM* | ? | -1%
COC(=O)COc1ccc(C2C3=C(CC(C)(C)CC3=O)OC3=C2C(=O)CC(C)(C)C3)cc1OC | nt | nt | -53% | nt | nt | nt
CC1CCN(C(=O)COC(=O)c2cccc(S(=O)(=O)N3CCOCC3)c2)CC1 | 8% | 13 | 11% | 5% | -26% | 4%
CC(=O)NCCOc1ccc(C(=O)N2CCC3(CCNCC3)CC2)cc1 | nt | nt | 42% | nt | nt | nt
Cc1ccccc1NC(=O)C(=Cc1ccc(C(=O)O)cc1)C(=O)Nc1ccccc1C | 4.6µM* | -106* | -12% | 9.2µM* | 8.2µM* | 6.5µM*
Cc1[nH]c2ccccc2c1C1=CC(=O)C=CC1=O | 21µM* | -101* | ? | 1.6µM* | 1.8µM* | -13%
NC(=S)NN=Cc1cc(-c2cccc(N)c2)ccn1 | ? | 134 | 0% | 3.7µM* | 4.1µM* | -15%
CCOC(=O)c1sc2nc(SCC(=O)N(CC)CC)n(CCCN3CCCC3=O)c(=O)c2c1C | -11% | ? | 17% | 18µM* | -12% | -2%
COCOCCn1cc(CN2CCS(=O)(=O)N(Cc3ccc(-c4ccc(Cl)cc4)cc3)C(C)C2=O)nn1 (stereo unspecified) | -10% | -15 | -3% | 23µM* | 21µM* | -21%
COc1ccc(/C=N/NC(=O)CCCOc2ccc(Cl)cc2Cl)cc1 | -12% | -19 | 4% | 1% | 4% | -5%
Cc1ccccc1OCc1nc2ccccc2[nH]1 | -20% | 18 | -3% | 23µM* | 16µM* | -12%
CN1CCC(N(C)C(=O)c2cccc(S(=O)(=O)N3CCc4ccccc43)c2)CC1 | -5% | -24 | -1% | -15% | -8% | -8%
CC1=NNC(=O)/C1=C\c1cn(-c2ccccc2)nc1-c1ccc(F)cc1 | 5.8µM* | -100* | nt | 3.7µM* | 1.5µM* | 10µM*
Cc1cc(/C=C(\C#N)c2cccc(C(F)(F)F)c2)c(C)n1C | nt | nt | 40µM* | nt | nt | nt
CC1C(=O)N(Cc2cn(CCC3OCCCO3)nn2)CCS(=O)(=O)N1Cc1ccc(-c2ccc(F)nc2)cc1 (stereo unspecified) | 1% | 28 | -3% | ? | 13µM* | 1%
SMILES | HT1080 IDH1KD tx | IL-1B inflam inh | ALOX12 inh | DT40 TDP1 CPT | DT40 TDP1 no CPT | HT1080NT lethal
N#C/C(=C\C=C\c1ccccc1)C(=O)NCc1cccnc1 | ? | -89* | 20% | 26µM* | 29µM* | ?
CC(C)c1nc2c(c(-c3ccc(Cl)cc3)n1)CCN(CC1CCCCC1)CC2 | nt | nt | -12%[6.33 µM] | nt | nt | nt
COC(=O)c1ccc(/C=N/Nc2nc(N3CCCCC3)nc(N3CCCCC3)n2)cc1 | 7% | 0 | 3% | -9% | -44% | ?
COc1ccc(-n2nc(C(=O)N(C)C)nc2-c2ccccc2)cc1 | 15% | -7 | 0% | 20% | 2% | 13%
O=C(CN1CCN(c2ccccc2Cl)CC1)NC1CCCc2ccccc21 (stereo unspecified) | 0% | -59* | -24% | ? | ? | 0%
N#CCCn1cc(C(=O)Nc2ccccc2Cl)c(-c2cccs2)n1 | nt | nt | -4% | nt | nt | nt
OC(CN1CCN(c2ccccc2)CC1)c1c[nH]c2ccccc12 (stereo unspecified) | -30% | 1 | 0% | ? | ? | -17%
CCC1(N2CCN(C(=O)c3cccc(OC(F)(F)F)c3)CC2)CCN(S(C)(=O)=O)C1 (stereo unspecified) | nt | nt | -4% | nt | nt | nt
O=C(NCCc1ccc(Cl)cc1)c1ccc(CSCc2ccccc2Cl)o1 | nt | nt | ? | 15µM* | 16µM* | nt
CCOc1ccc(-n2c(-c3ccccc3)c[n+]3c2CCCCC3)cc1 | 13µM* | -56* | -6% | 0.15µM* | 0.029µM* | ?
CCN1CCN(S(=O)(=O)c2ccc(C(=O)Nc3sc4c(c3C(N)=O)CCN(CC)C4)cc2)CC1 | -13% | -14 | 41% | ? | -18% | -8%
CCc1ccc(C(=O)OCC(=O)N(CC)c2c(N)n(Cc3ccccc3)c(=O)[nH]c2=O)cc1 | 13% | 4 | 9% | -5% | 1% | 4%
Cc1ccc(C(=O)NCC(=O)NCC(=O)OCc2ccc(Oc3ccc([N+](=O)[O-])cc3)cc2)cc1 | -9% | -17 | -5% | ? | 21µM* | 1%
O=C(NCc1nnc2cc(-c3nc(C4CC4)no3)ccn12)c1ccc(F)c(Cl)c1 | nt | nt | 24% | nt | nt | nt
COc1ccc(C2C(C(=O)Nc3cc(OC)c(OC)c(OC)c3)c3ccccc3C(=O)N2C)cc1 (stereo unspecified) | 1.5µM* | 95 | -9% | 1.5µM* | 1.8µM* | 1.5µM*
N/C(Cc1ccc([N+](=O)[O-])cc1)=N\OC(=O)c1ccc([N+](=O)[O-])cc1 | -4% | ? | -1% | ? | ? | -1%
COc1ccc(-c2noc(-c3cc(C4CC4)[nH]n3)n2)cc1 | nt | nt | 23% | nt | nt | nt
CS(=O)(=O)c1ccc(-c2cnc([C@@H]3COCCN3C3CCOCC3)[nH]2)cc1 | nt | nt | 1%[176 µM] | nt | nt | nt
COc1ccc(C(CNC(=O)COc2ccccc2)N2CCOCC2)cc1 (stereo unspecified) | -1% | -1 | 15% | 7% | 3% | 1%
O=C(Cc1c[nH]c2ccccc12)N1CCC(n2c(C3CCCO3)nc3cc(C(F)(F)F)ccc32)CC1 (stereo unspecified) | nt | nt | -5% | ? | ? | nt
CC(NC(=O)c1cc(F)ccc1Br)C1CC2CCC1C2 (stereo unspecified) | nt | nt | 0% | nt | nt | nt
O=C(Nc1cccnc1)c1ccc(-c2ccc(Cl)cc2)o1 | 11% | -8 | -5% | -5% | -12% | ?
